Targets with a hit are over-represented here; the source holds about 7,900 in all. About 0.6% of all pairs of compound and target were hits.
compound: C#Cc1cccc(Nc2ncnc3cc(OCCOC)c(OCCOC)cc23)c1 [erlotinib]; assay: log2 fold change, soluble protein after heating vs DMSO (PISA); higher = thermal stabilisation; K562 cells, 10 uM, 30 min; active = over 0.2 and 3.5 SD of the protein, either way, in both replicates (recomputed)
In short: (§1)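 Aliquots of K562 cells (2×10^6 cells/mL) treated with 10 μM compound for 30 min were heated for 3 min over 48°C-58°C. After pooling and extraction in PBS with 0.5% NP-40 at 4°C, soluble protein from a 21,000xg, 90 min spin was quantified by TMTpro 16plex LC-MS/MS with channel sums equalised. Thermal stability is expressed against control samples, from duplicates, as a log2 fold change.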

Sequence of UniProt P51692 (P51692 whole entry, looked up): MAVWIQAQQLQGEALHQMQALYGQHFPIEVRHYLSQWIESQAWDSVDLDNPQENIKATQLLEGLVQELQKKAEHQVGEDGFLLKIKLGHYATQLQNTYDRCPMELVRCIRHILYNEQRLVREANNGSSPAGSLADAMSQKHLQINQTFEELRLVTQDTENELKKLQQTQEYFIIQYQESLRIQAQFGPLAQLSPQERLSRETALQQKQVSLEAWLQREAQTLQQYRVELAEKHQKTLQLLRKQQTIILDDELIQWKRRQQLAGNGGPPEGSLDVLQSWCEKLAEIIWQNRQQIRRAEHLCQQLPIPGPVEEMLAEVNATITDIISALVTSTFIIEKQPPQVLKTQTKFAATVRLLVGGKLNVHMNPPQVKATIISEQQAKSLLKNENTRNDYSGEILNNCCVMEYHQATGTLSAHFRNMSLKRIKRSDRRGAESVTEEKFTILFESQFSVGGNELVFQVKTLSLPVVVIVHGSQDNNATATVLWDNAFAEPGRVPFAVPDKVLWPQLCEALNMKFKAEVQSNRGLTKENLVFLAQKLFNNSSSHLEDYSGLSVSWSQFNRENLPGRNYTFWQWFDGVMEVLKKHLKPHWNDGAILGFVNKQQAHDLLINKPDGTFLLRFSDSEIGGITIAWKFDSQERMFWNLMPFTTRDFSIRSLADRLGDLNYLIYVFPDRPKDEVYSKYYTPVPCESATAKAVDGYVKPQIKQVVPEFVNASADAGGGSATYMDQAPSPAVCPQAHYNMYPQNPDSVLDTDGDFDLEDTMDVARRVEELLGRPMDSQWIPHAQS
Sequence of UniProt Q8NEW0 (Q8NEW0 whole entry, looked up): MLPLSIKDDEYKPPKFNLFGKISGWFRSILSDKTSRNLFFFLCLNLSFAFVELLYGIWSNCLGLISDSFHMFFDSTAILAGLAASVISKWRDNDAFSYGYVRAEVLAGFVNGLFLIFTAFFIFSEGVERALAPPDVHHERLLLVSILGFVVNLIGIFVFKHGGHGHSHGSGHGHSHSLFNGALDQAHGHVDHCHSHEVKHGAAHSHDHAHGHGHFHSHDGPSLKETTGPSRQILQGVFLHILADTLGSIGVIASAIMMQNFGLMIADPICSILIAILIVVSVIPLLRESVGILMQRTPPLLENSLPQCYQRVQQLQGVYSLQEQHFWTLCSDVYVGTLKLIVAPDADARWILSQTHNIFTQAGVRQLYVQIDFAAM
Sequence of UniProt Q02447 (Q02447 whole entry, looked up): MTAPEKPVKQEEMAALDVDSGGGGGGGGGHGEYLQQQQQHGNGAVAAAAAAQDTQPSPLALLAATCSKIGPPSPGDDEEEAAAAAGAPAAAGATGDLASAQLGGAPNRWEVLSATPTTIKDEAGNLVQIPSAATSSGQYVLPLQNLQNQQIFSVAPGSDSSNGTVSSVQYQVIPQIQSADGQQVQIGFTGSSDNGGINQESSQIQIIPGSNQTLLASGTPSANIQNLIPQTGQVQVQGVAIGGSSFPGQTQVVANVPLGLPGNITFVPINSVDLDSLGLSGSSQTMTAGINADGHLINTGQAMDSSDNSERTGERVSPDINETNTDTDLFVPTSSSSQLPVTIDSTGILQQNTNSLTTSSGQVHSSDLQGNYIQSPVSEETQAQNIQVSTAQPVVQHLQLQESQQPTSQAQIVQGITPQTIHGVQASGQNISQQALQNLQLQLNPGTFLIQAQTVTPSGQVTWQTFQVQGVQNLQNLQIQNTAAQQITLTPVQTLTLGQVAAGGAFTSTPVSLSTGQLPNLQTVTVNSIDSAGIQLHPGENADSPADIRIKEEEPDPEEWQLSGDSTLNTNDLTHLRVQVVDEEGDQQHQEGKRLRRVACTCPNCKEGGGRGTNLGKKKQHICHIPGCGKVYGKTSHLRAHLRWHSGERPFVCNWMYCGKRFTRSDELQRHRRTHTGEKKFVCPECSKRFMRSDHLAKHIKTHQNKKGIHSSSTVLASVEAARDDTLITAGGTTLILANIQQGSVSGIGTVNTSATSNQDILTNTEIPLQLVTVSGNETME
Sequence of UniProt Q92544 (Q92544 whole entry, looked up): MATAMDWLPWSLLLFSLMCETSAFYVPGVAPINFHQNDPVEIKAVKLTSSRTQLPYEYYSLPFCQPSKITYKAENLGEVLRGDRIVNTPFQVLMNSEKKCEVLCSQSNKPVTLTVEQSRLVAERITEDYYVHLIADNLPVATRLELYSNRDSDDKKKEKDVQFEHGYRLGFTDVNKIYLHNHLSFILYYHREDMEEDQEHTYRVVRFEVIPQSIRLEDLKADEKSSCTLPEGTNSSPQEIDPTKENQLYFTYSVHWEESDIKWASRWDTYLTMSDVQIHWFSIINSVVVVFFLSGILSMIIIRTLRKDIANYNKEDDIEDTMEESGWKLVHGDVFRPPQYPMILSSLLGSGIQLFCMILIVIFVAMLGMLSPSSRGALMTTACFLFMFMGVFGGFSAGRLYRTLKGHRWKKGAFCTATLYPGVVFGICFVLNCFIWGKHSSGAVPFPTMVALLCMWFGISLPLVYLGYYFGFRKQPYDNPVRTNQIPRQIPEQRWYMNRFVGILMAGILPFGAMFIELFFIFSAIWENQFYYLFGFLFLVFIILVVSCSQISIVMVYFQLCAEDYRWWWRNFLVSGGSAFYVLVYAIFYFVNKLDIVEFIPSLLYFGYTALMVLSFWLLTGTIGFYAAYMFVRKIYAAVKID
Sequence of UniProt O00506 (O00506 whole entry, looked up): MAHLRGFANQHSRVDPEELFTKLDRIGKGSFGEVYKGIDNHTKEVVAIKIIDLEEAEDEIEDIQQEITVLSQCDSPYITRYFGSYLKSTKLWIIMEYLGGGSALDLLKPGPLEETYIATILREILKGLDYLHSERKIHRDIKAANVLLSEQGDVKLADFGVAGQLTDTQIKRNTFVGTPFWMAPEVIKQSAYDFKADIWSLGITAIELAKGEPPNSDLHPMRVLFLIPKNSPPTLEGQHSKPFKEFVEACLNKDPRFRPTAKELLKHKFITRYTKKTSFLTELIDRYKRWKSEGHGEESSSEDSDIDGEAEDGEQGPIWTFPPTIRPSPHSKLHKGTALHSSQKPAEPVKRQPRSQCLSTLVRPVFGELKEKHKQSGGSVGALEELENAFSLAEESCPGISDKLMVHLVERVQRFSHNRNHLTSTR
Sequence of UniProt Q92797 (Q92797 whole entry, looked up): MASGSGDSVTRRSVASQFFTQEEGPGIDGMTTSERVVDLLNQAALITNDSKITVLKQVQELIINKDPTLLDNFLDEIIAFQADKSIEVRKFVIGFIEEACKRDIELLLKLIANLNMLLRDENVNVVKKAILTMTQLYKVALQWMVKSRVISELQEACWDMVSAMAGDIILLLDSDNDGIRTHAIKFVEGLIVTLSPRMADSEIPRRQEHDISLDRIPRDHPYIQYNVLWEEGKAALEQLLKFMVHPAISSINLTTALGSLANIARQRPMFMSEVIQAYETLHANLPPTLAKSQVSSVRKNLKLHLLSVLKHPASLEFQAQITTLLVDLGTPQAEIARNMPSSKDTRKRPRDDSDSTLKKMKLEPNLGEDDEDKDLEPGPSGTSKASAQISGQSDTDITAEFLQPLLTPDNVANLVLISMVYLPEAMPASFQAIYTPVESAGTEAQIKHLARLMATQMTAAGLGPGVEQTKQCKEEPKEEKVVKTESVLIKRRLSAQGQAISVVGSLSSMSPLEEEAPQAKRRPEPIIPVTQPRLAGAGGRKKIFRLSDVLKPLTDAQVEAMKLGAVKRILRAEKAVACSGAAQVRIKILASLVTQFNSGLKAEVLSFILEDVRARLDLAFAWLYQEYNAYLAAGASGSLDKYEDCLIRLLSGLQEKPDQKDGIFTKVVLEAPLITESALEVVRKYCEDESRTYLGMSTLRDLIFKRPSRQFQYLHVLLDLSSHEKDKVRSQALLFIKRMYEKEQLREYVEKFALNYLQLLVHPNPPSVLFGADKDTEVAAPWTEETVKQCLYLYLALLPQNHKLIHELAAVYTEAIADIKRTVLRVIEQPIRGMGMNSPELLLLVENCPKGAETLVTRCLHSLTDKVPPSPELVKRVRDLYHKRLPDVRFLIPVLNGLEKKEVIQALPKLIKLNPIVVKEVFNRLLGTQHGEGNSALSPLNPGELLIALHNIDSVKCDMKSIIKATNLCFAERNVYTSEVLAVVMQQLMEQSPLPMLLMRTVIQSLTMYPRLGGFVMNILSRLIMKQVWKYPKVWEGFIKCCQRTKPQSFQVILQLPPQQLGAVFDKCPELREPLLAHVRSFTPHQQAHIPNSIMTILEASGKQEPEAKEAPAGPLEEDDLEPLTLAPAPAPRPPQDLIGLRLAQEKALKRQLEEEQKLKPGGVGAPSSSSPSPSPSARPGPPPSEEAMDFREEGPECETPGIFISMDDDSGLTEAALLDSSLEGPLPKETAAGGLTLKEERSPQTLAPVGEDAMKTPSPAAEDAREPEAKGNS
Sequence of UniProt Q969Z0 (Q969Z0 whole entry, looked up): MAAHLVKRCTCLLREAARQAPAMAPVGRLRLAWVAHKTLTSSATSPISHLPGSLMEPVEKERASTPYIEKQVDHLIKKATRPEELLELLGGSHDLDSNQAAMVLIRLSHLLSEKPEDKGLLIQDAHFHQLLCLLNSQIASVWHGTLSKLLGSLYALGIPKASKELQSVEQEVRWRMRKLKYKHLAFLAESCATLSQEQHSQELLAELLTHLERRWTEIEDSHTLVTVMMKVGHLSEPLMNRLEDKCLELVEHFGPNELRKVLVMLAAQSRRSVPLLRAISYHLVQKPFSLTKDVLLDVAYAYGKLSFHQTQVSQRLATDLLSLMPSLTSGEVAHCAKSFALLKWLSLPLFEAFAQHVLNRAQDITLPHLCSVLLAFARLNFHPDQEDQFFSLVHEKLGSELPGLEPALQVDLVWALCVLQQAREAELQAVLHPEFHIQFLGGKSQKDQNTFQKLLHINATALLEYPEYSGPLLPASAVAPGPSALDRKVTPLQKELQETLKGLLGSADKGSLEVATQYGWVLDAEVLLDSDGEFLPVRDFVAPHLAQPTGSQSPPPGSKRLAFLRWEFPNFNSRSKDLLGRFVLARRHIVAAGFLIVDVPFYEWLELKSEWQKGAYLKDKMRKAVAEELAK
Sequence of UniProt P62318 (P62318 whole entry, looked up): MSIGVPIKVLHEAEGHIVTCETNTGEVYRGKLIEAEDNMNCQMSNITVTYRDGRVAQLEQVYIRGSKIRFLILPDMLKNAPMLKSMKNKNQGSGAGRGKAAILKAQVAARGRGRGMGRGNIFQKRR

log2 fold change, inactive:
TIMM13 (UniProt Q9Y5L4) 0.018
SLC25A38 (UniProt Q96DW6) 0.007
SMARCA5 (UniProt O60264) 0.103
TEX30 (UniProt Q5JUR7) 0.183
SMG1 (UniProt Q96Q15) 0.012
SNRPD3 (UniProt P62318) -0.019
SUPT5H (UniProt O00267) 0.05
SPAST (UniProt Q9UBP0) 0.139
TBCD (UniProt Q9BTW9) 0.022
SMAP (UniProt O00193) -0.006
SPR (UniProt P35270) 0.018
TAOK3 (UniProt Q9H2K8) -0.017
SP3 (UniProt Q02447) 0.034
STOM (UniProt P27105) -0.027
TJP1 (UniProt Q07157) 0.095
SLC30A10 (UniProt Q6XR72) 0.033
SPCS2 (UniProt Q15005) -0.022
TM9SF4 (UniProt Q92544) -0.015
STAT5B (UniProt P51692) 0.027
SRSF10 (UniProt O75494) 0.004
SNX12 isoform 1 (UniProt Q9UMY4) 0.002
TBC1D15 isoform 3 (UniProt Q8TC07) -0.007
SYMPK (UniProt Q92797) -0.005
TBC1D23 (UniProt Q9NUY8) 0.043
SMAP2 (UniProt Q8WU79) -0.044
SNX5 (UniProt Q9Y5X3) 0.033
SNX9 (UniProt Q9Y5X1) -0.005
SRPRB (UniProt Q9Y5M8) -0.015
TANGO6 (UniProt Q9C0B7) 0.208
TGFBRAP1 (UniProt Q8WUH2) 0.064
TANK (UniProt Q92844) -0.019
TBRG4 (UniProt Q969Z0) 0.072
TERF2IP (UniProt Q9NYB0) -0.046
STK25 (UniProt O00506) 0.081
SLC27A4 (UniProt Q6P1M0) 0.039
SMC5 (UniProt Q8IY18) -0.041
SLC30A7 (UniProt Q8NEW0) -0.004

compound: C/C(=N\NC(=O)C1=CC(=CC=C1)S(=O)(=O)N2CCOCC2)/C3=C(C=CC(=C3)Cl)O; assay: as above
In short: as §1

log2 fold change, inactive:
TIMM13 (UniProt Q9Y5L4) 0
SLC25A38 (UniProt Q96DW6) -0.001
SMARCA5 (UniProt O60264) 0.044
TEX30 (UniProt Q5JUR7) 0.165
SMG1 (UniProt Q96Q15) 0.101
SNRPD3 (UniProt P62318) -0.02
SUPT5H (UniProt O00267) 0.084
SPAST (UniProt Q9UBP0) 0.129
TBCD (UniProt Q9BTW9) 0.06
SMAP (UniProt O00193) 0.026
SPR (UniProt P35270) -0.089
TAOK3 (UniProt Q9H2K8) 0.08
SP3 (UniProt Q02447) -0.028
STOM (UniProt P27105) -0.087
TJP1 (UniProt Q07157) 0.072
SLC30A10 (UniProt Q6XR72) 0.068
SPCS2 (UniProt Q15005) 0.015
TM9SF4 (UniProt Q92544) 0.011
STAT5B (UniProt P51692) -0.148
SRSF10 (UniProt O75494) -0.284
SNX12 isoform 1 (UniProt Q9UMY4) 0
TBC1D15 isoform 3 (UniProt Q8TC07) 0.075
SYMPK (UniProt Q92797) 0.179
TBC1D23 (UniProt Q9NUY8) 0.012
SMAP2 (UniProt Q8WU79) 0.13
SNX5 (UniProt Q9Y5X3) 0.09
SNX9 (UniProt Q9Y5X1) 0.047
SRPRB (UniProt Q9Y5M8) 0.106
TANGO6 (UniProt Q9C0B7) 0.032
TGFBRAP1 (UniProt Q8WUH2) 0.217
TANK (UniProt Q92844) -0.031
TBRG4 (UniProt Q969Z0) 0.18
TERF2IP (UniProt Q9NYB0) 0
STK25 (UniProt O00506) 0.011
SLC27A4 (UniProt Q6P1M0) 0.013
SMC5 (UniProt Q8IY18) 0.091
SLC30A7 (UniProt Q8NEW0) 0.175

— the supplement of paper PMC10849652
